An excerpt weighted towards active compounds, which were near 4% of everything screened.
TROY signal inh – inhibitors of TROY-dependent NF-kB signaling | Q293 LMP1-TROYcd NF-kB luciferase reporter, 4 h | inhibition, % at 10 µM | 0.98% of 360,000 active | AID 1347056;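 active means compounds whose plate-normalised and pattern-corrected inhibition of the luciferase reporter signal at the single screening dose is 50% or more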
KKLEB cytotox – reduces viability of KKLEB cystic fibrosis airway cells. KKLEB CF airway cells viability, ATPlite luminescence, overnight; active compounds read low; cells stimulated with P. aeruginosa culture filtrate. AID 602141. activity change (cytotoxicity), % at 5 µM. 0.36% of 360,000 active;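 active means corrected activity change at or below -50% at 5 µM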
HIF-2a inh – inhibitors of HIF-2a | 786-0 RCC cells HIF-2a reporter, luciferase luminescence, overnight | inhibition, % at 18.8 µM | 0.72% of 360,000 active;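 active means inhibition of the luminescence signal of 40% or more relative to plate controls, in a single-dose primary screen at 18.75 µM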
CF NFkB block – blocks PAF-induced NF-kB reporter in cystic fibrosis cells; KKLEB NF-kB-GFP reporter, GFP fluorescence overnight; inhibition, % at 5 µM; 0.86% of 360,000 active; AID 588850;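 active means at least 50% inhibition at 5 µM, scaled per plate between neutral and stimulator controls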;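 further: PAF is a Pseudomonas aeruginosa culture filtrate used as stimulus; plate controls were PAF-stimulated DMSO wells for no effect and unstimulated DMSO wells for full effect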
TWEAK-Fn14 inh – blocks TWEAK-Fn14 interaction in a reporter cell assay | TWEAK-stimulated Fn14 reporter cells, luciferase luminescence, 8 h | AID 1159606 | 2% of 360,000 active | inhibition, % at 10 µM; in the data active means inhibition above about 50%
Peg3 promoter – reduces Peg3 promoter-driven luciferase expression in HeLa. AID 588405. HeLa PEG-Prom luciferase reporter, luminescence, overnight. inhibition, % at 20 µM. 1.7% of 360,000 active;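 active means inhibition of at least 50% at 20 µM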
* = called active by the depositor; . = not tested or not shown.

SMILES	TROY signal inh	KKLEB cytotox	HIF-2a inh	CF NFkB block	TWEAK-Fn14 inh	Peg3 promoter
Cc1sc2ncn(CC(=O)NCCCC(=O)Nc3ccc(C(C)C)cc3)c(=O)c2c1C	-3	2	7	4	-14	39
COc1ccc(NC(=S)NNc2ccc([N+](=O)[O-])cc2S(=O)(=O)Nc2ccc(C)cc2C)cc1	29	-29	-4	46	37	52*
Cc1ccc(S(=O)(=O)N2[C@@H](c3ccc(Cl)c(Cl)c3)C(C(=O)O)=C[C@H]2CC2CCCC2)cc1	67*	9	12	27	11	1
CCN(CC)S(=O)(=O)c1ccc2c(c1)nc(SCC(=O)NC1CC1)n2-c1ccccc1OC	.	7	18	8	61*	12
CCS(=O)(=O)c1c([N+](=O)[O-])ncn1C	7	12	13	16	18	60*
Cc1cccc(NS(=O)(=O)c2ccc(NC(=O)CN(c3cc([N+](=O)[O-])ccc3C)S(C)(=O)=O)cc2)c1	25	4	31	-4	19	59*
COc1cccc(NC(=O)N2CCN(c3nc(-c4cccc(OC)c4)cs3)CC2)c1	37	7	-29	-9	67*	51*
Cc1cccc(SCC(=O)Nc2ccc3c(c2)OCCO3)c1	-39	2	-213	-5	-8	-346
COc1ccc(N(C)S(=O)(=O)c2cccc(C(=O)NC3CCCC3)c2)cc1	10	8	16	-20	15	15
COc1ccc(Cl)cc1S(=O)(=O)N(C)CC(=O)NCc1ccc2c(c1)OCO2	0	5	1	-5	53*	-6
O=S(=O)(c1ccc(N=C2NN=C(c3cc(F)ccc3F)CS2)cc1)N1CCOCC1	37	-22	7	-29	81*	-12
O=C(/C=C/Nc1ccc(Br)cc1F)c1ccccc1	76*	-78*	36	2	86*	22
COc1cccc(/C=N/N2CCN(C3c4ccccc4-c4ccccc43)CC2)c1O	-1	-11	19	18	20	15
Cc1ccc(OC(=O)c2oc3ccc(F)cc3c2C)c(C)c1	-20	-69*	-114	53*	-13	-53
COc1ccccc1CNC(=O)Nc1nc(C(N)Cc2ccc(Cl)cc2)cs1 (stereo not drawn)	6	-17	1	22	18	94*
O=C(O)CCC(=O)Nc1cccc(-c2csc(-c3ccccc3)n2)c1	8	5	83*	14	57*	-1
CC(C)(C)n1nnnc1C(c1cc2ccccc2o1)N1CCCCC1 (stereo not drawn)	-24	.	-44	.	2	.
CC(C)(C)OC(=O)NCCCC[C@H](NC(=O)c1[nH]cnc1C(=O)Nc1ccc(Cl)cc1)C(=O)OC(C)(C)C	13	4	19	10	11	63*
CCOc1ccc(CNC(=O)C(=O)c2cn(CC(=O)N3CCOCC3)c3ccccc23)cc1OC	-12	10	-20	-22	-5	-18
CCOc1cccc2sc(N(CCCN(C)C)C(=O)c3ccc(S(=O)(=O)N4CCc5ccccc5C4)cc3)nc12	-38	0	-1	4	-8	39
C#CCSc1nnnn1-c1ccc(OCC)cc1	2	2	2	-9	-6	-2
C[C@@H]1CCCCO[C@@H](CN(C)CC2CCCCC2)[C@@H](C)CN([C@H](C)CO)C(=O)c2cc(NS(=O)(=O)c3ccc(Cl)cc3)ccc2O1	17	16	-43	-24	2	90*
COc1cc(C(=O)NC(=S)N(CCc2ccccc2)CCc2ccccc2)cc(OC)c1OC	70*	-13	29	14	38	44
O=C(C1CCCN(S(=O)(=O)c2ccc(F)cc2)C1)N1CCCCCC1 (stereo not drawn)	-2	10	14	5	-5	3
COc1ccc(-c2csc(/C(C#N)=C/Nc3cc4oc5ccccc5c4cc3OC)n2)cc1	-28	8	-8	-10	-3	-11
SMILES	TROY signal inh	KKLEB cytotox	HIF-2a inh	CF NFkB block	TWEAK-Fn14 inh	Peg3 promoter
CN(Cc1ccco1)C(=O)CSc1nc(C2CC2)n(-c2ccccc2)n1	1	-13	16	4	16	8
COc1ccc(NC(=O)CSc2n[nH]c(-c3ccccc3)n2)cc1S(N)(=O)=O	12	-14	-7	9	6	5
N#Cc1ccc(/C=C/C(=O)c2cccnc2)cc1	40	1	14	-2	-1	70*
O=C1CSc2ccc(C(=O)Nc3cccc(S(=O)(=O)Nc4ccc(Br)cc4)c3)cc2N1	82*	7	15	-6	98*	31
Fc1ccc(-n2nnc(-c3cccnc3)n2)cc1	-46	2	-215	-22	-39	-268
Cc1ccc(N2CC(C(=O)Nc3ccc4c(c3)OCCO4)CC2=O)cc1C (stereo not drawn)	46	-3	17	7	54*	39
COc1ccc(NC(=O)Nc2nnc(CC(=O)NCc3ccccc3)s2)cc1	6	1	-9	-22	-13	-13
Cc1ccc(C(=O)Nc2ccnc(-c3cccnc3)n2)cc1	-33	20	-205	-32	-44	-114
COc1ccc([C@H]2CC(=O)C[C@@H](CCn3cc(Cc4ccccc4)nn3)O2)cc1	-5	.	12	.	-13	.
C[C@@H]1CN([C@@H](C)CO)C(=O)c2cc(NC(=O)Nc3ccccc3)ccc2O[C@H]1CN(C)C(=O)Nc1cccc2ccccc12	52*	-8	-2	-19	48	28
O=C(NC(=S)Nc1nc2c(s1)CCCC2)c1ccc(C(=O)c2ccccc2)cc1	-31	-4	-50	-3	25	-38
O=C1C(Nc2ccccc2)=C/C(=N/S(=O)(=O)c2cccs2)c2ccccc21	48	-91*	-5	100*	97*	105*
CN1N=C2c3ccccc3CCC2C1c1ccc(F)cc1 (stereo not drawn)	60*	-8	-224	16	53*	-279
CC(/C=C1\SC(=S)N(CCC(=O)Nc2cccc(C(=O)O)c2)C1=O)=C\c1ccccc1	32	19	6	-7	-7	-5
CCc1cc2c(=O)c(-c3nc4ccccc4[nH]3)coc2c(CN2CCCCC2C)c1O (stereo not drawn)	17	-14	-5	7	17	12
Cc1ccc(C)c(NC(=O)c2ccccc2O)c1	-25	4	-155	-1	-5	-103
COc1cccc(/C=C2/Sc3ccc(C(=O)NCCN4CCCCCC4)cc3NC2=O)c1	2	-7	15	6	-18	100*
O=C(Nc1ccc(N2CCN(C(=O)c3ccco3)CC2)c(Cl)c1)c1cc2ccccc2o1	72*	-4	-28	2	97*	100*
